Values joined by “and” are separate entries in the source; they are usually repeats but may differ in a detail not shown here. Equal entries are not always repeated. About 11,000 (3.5%) of roughly 310,000 compounds were called active. Not shown: some 4% with an inconclusive outcome. The sample as a whole holds a higher share of actives than the screen did. Unmarked numbers belong to inactive results. The call rests on the fitted dose curve; in most records, active means well fitted inhibition curve with a large enough effect; inconclusive means small, poorly fitted or top-dose-only effect, or another doubt; inactive means no such curve, though single readings can be large or run the other way.
Potency means the concentration at half of the fitted maximal effect.

The experiment deals with 4'-phosphopantetheinyl transferase ffp (Bacillus subtilis) (UniProt Q9F4F7). In words: qHTS Assay for Inhibitors of Bacillus subtilis Sfp phosphopantetheinyl transferase (PPTase).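 Further: the enzyme is Sfp with the accession as filed and its product quenches rhodamine fluorescence.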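 On largest response in the series, negative = inhibition: 0% = enzyme reaction without inhibitor and -100% = no enzyme wells.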 The settings on record: Biochemical Sfp PPTase activity. An outline of the steps:
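Compounds were incubated with enzyme (final 15 nM) for 15 min at room temperature before substrate addition started the reaction. Fluorescence at 525 nm excitation, 598 nm emission was recorded immediately and after 30 minutes.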
As to `CC1CN(CCOc2ccccc2[N+](=O)[O-])CC(C)O1` (configuration not stated), the largest response in the series, negative = inhibition was -26.3%.
The same measure, in the same setting: with `O=C(N/N=C/c1ccc([N+](=O)[O-])o1)c1cccc(S(=O)(=O)N2CCOCC2)c1` the figure was -9.66%.
For the molecule `O=C1C=C(c2ccc(Cl)cc2)C(=O)N1Nc1ccccc1`, the Potency is 10 µM (active).
Regarding `COc1ccc(-c2nn(-c3ccccc3)cc2/C=C2/SC(=S)N(CCCC(=O)O)C2=O)c(C)c1`, the Potency is 56.2 µM (active).
For the molecule `CCN1C(=NCCc2cccnc2)N[C@@H](c2ccccc2)C(C(=O)OC)=C1C`, the largest response in the series, negative = inhibition was 4.98% and 1.06%.
Same read-out and setting: as for `Cc1cc(-c2ccc(S(=O)(=O)N3CCN(c4cccc(C(F)(F)F)c4)CC3)s2)on1`, the figure is 8.41%; as for `Cc1oc2cc3oc(=O)ccc3cc2c1C`, 6.39%.
With `COc1ccccc1CC(=O)Nc1ccc(S(=O)(=O)N2CCCC2)cc1`, the largest response in the series, negative = inhibition was 4.84%.
For `Cc1ccc(NC(=O)CCC(=O)c2ccc(Br)cc2)cc1`, the largest response in the series, negative = inhibition is 11.8%.
On the same count and under the same terms, as for `COc1ccc(N=Nc2c(-c3ccc(OC)cc3)[nH]oc2=O)cc1`, the figure is 24.2%.
Still for that read-out and setting: as for `Cc1ccc(NC(=S)NC(=O)/C=C/c2ccc(Cl)cc2)cc1`, the figure is -9.72%; as for `CCOC(=O)COn1c(=O)c(-c2ccc(OCC)cc2)[n+]([O-])c2ccccc21`, 1.13%.
In the case of `Cc1csc(-c2nc3ccccc3n2C)n1`, the largest response in the series, negative = inhibition was -0.542%.
Still for that read-out and setting: as for `COc1ccc(Cl)cc1NC(=O)CCN1CCOCC1`, the figure is 13.9%.
For the molecule `COc1ccc(-c2n[nH]c3c2CN(C(=O)c2ccc(F)cc2)CC3)cc1`, the largest response in the series, negative = inhibition was 5.79%.
Same read-out and setting: with `CC(=O)c1ccc(N2CCN(C(=O)C3CCN(S(=O)(=O)c4ccc5c(c4)CC(C)N5C(=O)C4CC4)CC3)CC2)cc1` (configuration not stated) the figure was -0.0372%.
The same measure, in the same setting: with `COc1ccc(NC(=O)CN2C(=O)COc3ccc(S(=O)(=O)N4CCOCC4)cc32)c(OC)c1` the figure was 15.2%.
Regarding `Brc1ccc(-c2csc(N/N=C/c3ccc4c(c3)OCO4)n2)cc1`, the Potency was 2.82 µM (active).
As for `NS(=O)(=O)c1ccc(CCNS(=O)(=O)c2cccc3cccnc23)cc1`, the largest response in the series, negative = inhibition was 2.24%.
The same measure, in the same setting: with `O=C(c1ccccc1F)N(Cc1ccccc1)Cc1ccccc1` the figure was 9.85%; with `CC(=O)Nc1c2c(nn1-c1cccc(C)c1)CSC2`, 15.2%.
Same read-out and setting: as for `COc1ccc(Nc2nc(-c3cccnc3)nc3ccccc23)cn1`, the figure is 5.49%; as for `O=S(=O)(NC1CC2CCC1C2)c1ccc(Cl)cc1` (configuration not stated), 6.14%.
Regarding `CCCn1c(SCC(=O)c2ccc3c(c2)OCCO3)nnc1C(C)C`, the Potency was 79.4 µM (active).
Turning to `O=C(CNC(=O)C1COc2ccccc2O1)N/N=C/c1cc(Br)c(O)c(Br)c1` (configuration not stated), the largest response in the series, negative = inhibition is 1.24%.
Regarding `Fc1ccc(/C=N/Nc2nc(-c3cccnc3)nc3ccccc23)cc1`, the Potency was 31.6 µM (active).
`COc1cccc(Cn2cc(/C=N/NC(=O)c3cc(O)cc(O)c3)c3ccccc32)c1`: the largest response in the series, negative = inhibition is -18.5%.
The same measure, in the same setting: as for `COC(=O)c1cccc(N2C(=O)C3C4C=CC(CC4)C3C2=O)c1` (configuration not stated), the figure is 11.5%; as for `Cc1ccc(C(=O)NCCN2CCOCC2)cc1C`, 11.9%.
Still for that read-out and setting: as for `CCCCOC(=O)Cn1c(=O)n(CC(=O)OCCCC)c2cc(C)ccc21`, the figure is 7.32%.
For the molecule `O=C(Cc1ccc(Br)cc1)NCCN1CCOCC1`, the largest response in the series, negative = inhibition is 14.6%.
On the same count and under the same terms, with `O=C(NC(=S)Nc1ccc(S(=O)(=O)N2CCOCC2)cc1)c1ccccc1[N+](=O)[O-]` the figure was -9.64%.
With `S=c1[nH]nc2c3c4c(sc3ncn12)CCCC4`, the Potency is 56.2 µM (active).
Turning to `Cc1nc2nc(C)c(NS(=O)(=O)c3ccc(C(C)(C)C)cc3)c(=O)n2[nH]1`, the largest response in the series, negative = inhibition was 14.4%.
On the same count and under the same terms, as for `C[N+](C)(C)CCNC(=O)c1cc[n+](Cc2ccccc2)c(/C=N/O)c1`, the figure is 3.04%; as for `Cc1n[nH]c(=O)c2c1nnn2Cc1ccc(F)cc1`, 6.71%.
In the case of `CCOC(=O)c1sc(NC(=O)CSc2ncccn2)c(C#N)c1C`, the largest response in the series, negative = inhibition is 15.3%.
Turning to `COc1ncnc2c1N=C1CC(C)(C)CC(N)=C1S2`, the Potency is 44.7 µM (active).
For the molecule `O=S(=O)(Nc1ccccc1)c1ccc(NS(=O)(=O)c2cccs2)cc1`, the largest response in the series, negative = inhibition was 16.9%.
Still for that read-out and setting: with `CSc1nc2sc3c(c2c(=O)[nH]1)CCc1ccccc1-3` the figure was 2.54%; with `O=[N+]([O-])c1ccc(N(CCO)Cc2ccccc2)c([N+](=O)[O-])c1`, 3.62%.
Still for that read-out and setting: with `Cc1cc(C)c(S(=O)(=O)c2cc(F)ccc2C)c(=O)[nH]1` the figure was 27.3%; with `CC1(C)CC(=O)C=C(Nc2ccccc2)C1`, 25.1%.
For `Cc1ccc(C)c(NC(=S)NNC(=S)Nc2ccc(C(C)C)cc2)c1`, the Potency is 4.47 µM (active).
In the case of `C=CCc1c(C)nc2cc(-c3ccccc3)[nH]n2c1=O`, the largest response in the series, negative = inhibition was 7.41%.
With `CCOC(=O)C(C)n1cnc2c(nnn2-c2cccc(OC)c2)c1=O` (configuration not stated), the largest response in the series, negative = inhibition was 30.5%.
Still for that read-out and setting: as for `CC(C)NC(=O)C(=O)N/N=C/c1ccco1`, the figure is 13%.
`O=c1oc2ccccc2c(NC2CCCCC2)c1NS(=O)(=O)c1ccc(Cl)cc1`: the largest response in the series, negative = inhibition was 4.82%.
On the same count and under the same terms, as for `Cc1csc(NC(=O)c2ccc(-c3ccc(Cl)cc3Cl)o2)n1`, the figure is 1.33%; as for `CCCOc1ccc(CNC(=O)C2CCN(c3nn4c(=O)cc(C)nc4s3)CC2)cc1`, 7.3%.
Same read-out and setting: with `CCc1cc(=O)oc2c(C)c(OCC(=O)NCCN3CCOCC3)ccc12` the figure was 9.5%.
On the same count and under the same terms, with `CCOC(=O)c1cc(Sc2ccccc2N)cc(C(=O)OCC)n1` the figure was 2.06%.
Take `CCOc1ccc(N2C(=O)/C(=C/c3ccc(C)o3)N(C)C2=S)cc1`: the Potency is 3.98 µM (active).
Regarding `CC(OC(=O)c1ccccc1N1C(=O)C2C3CCC(C3)C2C1=O)C(=O)c1ccccc1` (configuration not stated), the largest response in the series, negative = inhibition was 11.3%.
With `CCOc1cc2[nH]c(=S)n(CCCN3CCCC3=O)c(=O)c2cc1OCC`, the Potency is 56.2 µM (active).
As for `COc1ccc(OC)c(CCNC(=O)CCn2ccc3cc(S(=O)(=O)N4CCCC4)ccc32)c1`, the largest response in the series, negative = inhibition is 4.91%.
The same measure, in the same setting: with `COc1ccc(N2CCN(C(=O)CSc3ncnc4c3cnn4-c3ccc(OC)cc3)CC2)cc1` the figure was -1.71%; with `O=C(CN1CCN(c2ccc(F)cc2)CC1)Nc1ccccc1`, -1.74%; with `CC(C)N(C(=O)Cn1cc(S(=O)(=O)CC(=O)N2CCOCC2)c2ccccc21)C(C)C`, 4.5%.
Still for that read-out and setting: as for `C/C(=N\Nc1ncc(Cl)cc1Cl)c1ccc(S(=O)(=O)NCc2ccco2)cc1`, the figure is -16.4%.
On the same count and under the same terms, with `CCN(CC(=O)NCc1cccs1)C(=O)c1cccc(S(=O)(=O)Nc2ccccc2OC)c1` the figure was 9.95%.
As for `CCCOC(=O)Nc1sc2c(c1C(=O)OCC)CCC2`, the Potency is 14.1 µM (active).
Turning to `Cc1ccnc(-n2sc3ccccc3c2=O)n1`, the Potency is 2.51 µM (active).
On to `CCOC(=O)N1CCN(C(=O)C(C)NC(=O)c2ccco2)CC1` (configuration not stated), for which the largest response in the series, negative = inhibition was 26.5%.
On the same count and under the same terms, with `Cc1ccccc1CNC(=O)CCC(=O)N1Cc2ccccc2Oc2ncccc21` the figure was 19%.
Regarding `O=C(Nc1ccc(Cl)cn1)Nc1cccs1`, the Potency is 39.8 µM (active).
Take `Cn1c(CC2Sc3ccccc3NC2=O)nnc1SCC(=O)c1ccc(Cl)cc1` (configuration not stated): the Potency was 44.7 µM (active).
Turning to `CCOc1cc(N2CCOCC2)c(OCC)cc1NC(=O)COc1cccc2cccnc12`, the largest response in the series, negative = inhibition was 1.6%.
Same read-out and setting: with `CC1CCCC(C)N1C(=O)CSc1nnnn1C1CCCC1` (configuration not stated) the figure was 18.7%.
On the same count and under the same terms, as for `OC(COc1ccc2ccccc2c1)CN1CCOCC1` (configuration not stated), the figure is 11.8%; as for `Cc1cccc(OCC(=O)Nc2ccc(NC(=O)c3ccco3)c(C)c2)c1`, 16.8%.
In the case of `COc1ccc(C(=O)O/N=C(\N)c2ccccn2)cc1[N+](=O)[O-]`, the largest response in the series, negative = inhibition is 9.71%.
Still for that read-out and setting: with `CC(C)C(N)C(=O)OCCOCn1cnc2c(=O)[nH]c(N)nc21` (configuration not stated) the figure was -9.12%.
Regarding `COc1ccc(C(=O)NN2C(=O)C3C(c4ccccc4)C=CC(c4ccccc4)C3C2=O)cc1` (configuration not stated), the largest response in the series, negative = inhibition was 33.4%.
With `CN(C)/C=C1\C=C(c2ccccc2)OC1=O`, the Potency was 20 µM (active).
In the case of `Cc1c(CC(=O)N2CCN(C(=O)C3COc4ccccc4O3)CC2)c(=O)oc2c(O)c(O)ccc12` (configuration not stated), the largest response in the series, negative = inhibition was -23.7%.
Take `CC1CC(C)CN(CCCNC(=O)c2csc3c2CCCCC3)C1` (configuration not stated): the largest response in the series, negative = inhibition is 5.49%.
On the same count and under the same terms, with `O=[N+]([O-])c1ccc(N2CCSCC2)cc1O` the figure was 17.8%.
On the same count and under the same terms, as for `Cc1noc(NS(=O)(=O)c2ccc(NC(=O)c3oc4ccc(F)cc4c3C)cc2)c1C`, the figure is 14.6%.
Still for that read-out and setting: with `CCOc1ccc(N(CC(=O)Nc2cccc(OC)c2)S(C)(=O)=O)cc1` the figure was 21.6%; with `COC(=O)CN1C(=O)[C@H]2[C@@H](C3CC3)N3C(=O)CN(Cc4ccc(-c5ccccc5)cc4)C(=O)[C@@]3(Cc3ccccc3)[C@H]2C1=O`, 13%.
As to `CCOC(=O)C1(Cc2cccc(OC)c2)CCN(C(C)CC(C)(C)O)CC1` (configuration not stated), the Potency is 35.5 µM (active).
For the molecule `Cc1ccc2nc(-c3ccc(Br)cc3)cn2c1`, the largest response in the series, negative = inhibition was 17%.
`Oc1ccc(/C=N/Nc2ccc(C(F)(F)F)cn2)cc1O`: the Potency was 28.2 µM (active).
As to `O=C(NN1C(=O)C2C(C1=O)C1C=CC2C12CC2)c1ccccc1Cl` (configuration not stated), the largest response in the series, negative = inhibition was 12.4%.
Take `CCN(CC(=O)NCCCN1CCOCC1)S(=O)(=O)c1cc(Cl)ccc1Cl`: the largest response in the series, negative = inhibition was 9.56%.
As for `CN(C)CCCN(C(=O)c1ccc(S(=O)(=O)N2CCCCCC2)cc1)c1nc2ccc(Br)cc2s1`, the Potency was 50.1 µM (active).
Consider `Cn1nccc1/C=N\NC(=O)c1ccc(Cl)cc1`, for which the largest response in the series, negative = inhibition was 9.85%.
Still for that read-out and setting: with `Cc1cc(Cl)ccc1C(=O)C1CCCN(C(=O)c2nonc2C)C1` (configuration not stated) the figure was 1.34%; with `Cc1ccc(NC(=O)C2CCCN2S(=O)(=O)c2cccc3cccnc23)c(C)c1` (configuration not stated), 10.9%.
For the molecule `COc1ccc(C(=O)Nc2c(Cl)cc(Cl)cc2C(=O)N2CCC(C)CC2)cc1`, the largest response in the series, negative = inhibition was 11.9%.
The same measure, in the same setting: as for `COc1ccc(-c2nc(SCC(=O)N3CCCC3)n[nH]2)cc1`, the figure is 14.1%.

The values above are taken from PubChem BioAssay AID1490 (National Center for Advancing Translational Sciences (NCATS), 2009).
